Compound activity as filed in PubChem BioAssay.
CYP2C9 act = human CYP2C9 activators, primary screen, biochemical, luminescence; 1.4% of 96,000 active; Cytochrome P450 2C9 (Homo sapiens), P11712; recombinant CYP2C9, luciferin-H conversion; stronger effect = higher value; factor 1 = untreated enzyme, 0 = blocked; activation factor at 5 µM;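 active = activation factor of 2 or more for CYP2C9 at a 5 µM dose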;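 also: 0 = sulfaphenazole-blocked wells and 1 = vehicle-only wells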
Cav3 T inh = Cav3.2 calcium influx blockers – cell-based, Fluo-4 calcium fluorescence, FDSS, MLSMR library, primary screen. Voltage-dependent T-type calcium channel subunit alpha-1H (Homo sapiens), O95180. Cav3.2-expressing cells; stronger effect = lower value. B-score at 10 µM. 4% of 100,000 active. AID 449739, 2010;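 active = single-dose well whose peak fluorescence ratio is a statistical outlier from its plate by either plate-standardised score or position-corrected B-score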
Target sequence (O95180 whole entry, looked up): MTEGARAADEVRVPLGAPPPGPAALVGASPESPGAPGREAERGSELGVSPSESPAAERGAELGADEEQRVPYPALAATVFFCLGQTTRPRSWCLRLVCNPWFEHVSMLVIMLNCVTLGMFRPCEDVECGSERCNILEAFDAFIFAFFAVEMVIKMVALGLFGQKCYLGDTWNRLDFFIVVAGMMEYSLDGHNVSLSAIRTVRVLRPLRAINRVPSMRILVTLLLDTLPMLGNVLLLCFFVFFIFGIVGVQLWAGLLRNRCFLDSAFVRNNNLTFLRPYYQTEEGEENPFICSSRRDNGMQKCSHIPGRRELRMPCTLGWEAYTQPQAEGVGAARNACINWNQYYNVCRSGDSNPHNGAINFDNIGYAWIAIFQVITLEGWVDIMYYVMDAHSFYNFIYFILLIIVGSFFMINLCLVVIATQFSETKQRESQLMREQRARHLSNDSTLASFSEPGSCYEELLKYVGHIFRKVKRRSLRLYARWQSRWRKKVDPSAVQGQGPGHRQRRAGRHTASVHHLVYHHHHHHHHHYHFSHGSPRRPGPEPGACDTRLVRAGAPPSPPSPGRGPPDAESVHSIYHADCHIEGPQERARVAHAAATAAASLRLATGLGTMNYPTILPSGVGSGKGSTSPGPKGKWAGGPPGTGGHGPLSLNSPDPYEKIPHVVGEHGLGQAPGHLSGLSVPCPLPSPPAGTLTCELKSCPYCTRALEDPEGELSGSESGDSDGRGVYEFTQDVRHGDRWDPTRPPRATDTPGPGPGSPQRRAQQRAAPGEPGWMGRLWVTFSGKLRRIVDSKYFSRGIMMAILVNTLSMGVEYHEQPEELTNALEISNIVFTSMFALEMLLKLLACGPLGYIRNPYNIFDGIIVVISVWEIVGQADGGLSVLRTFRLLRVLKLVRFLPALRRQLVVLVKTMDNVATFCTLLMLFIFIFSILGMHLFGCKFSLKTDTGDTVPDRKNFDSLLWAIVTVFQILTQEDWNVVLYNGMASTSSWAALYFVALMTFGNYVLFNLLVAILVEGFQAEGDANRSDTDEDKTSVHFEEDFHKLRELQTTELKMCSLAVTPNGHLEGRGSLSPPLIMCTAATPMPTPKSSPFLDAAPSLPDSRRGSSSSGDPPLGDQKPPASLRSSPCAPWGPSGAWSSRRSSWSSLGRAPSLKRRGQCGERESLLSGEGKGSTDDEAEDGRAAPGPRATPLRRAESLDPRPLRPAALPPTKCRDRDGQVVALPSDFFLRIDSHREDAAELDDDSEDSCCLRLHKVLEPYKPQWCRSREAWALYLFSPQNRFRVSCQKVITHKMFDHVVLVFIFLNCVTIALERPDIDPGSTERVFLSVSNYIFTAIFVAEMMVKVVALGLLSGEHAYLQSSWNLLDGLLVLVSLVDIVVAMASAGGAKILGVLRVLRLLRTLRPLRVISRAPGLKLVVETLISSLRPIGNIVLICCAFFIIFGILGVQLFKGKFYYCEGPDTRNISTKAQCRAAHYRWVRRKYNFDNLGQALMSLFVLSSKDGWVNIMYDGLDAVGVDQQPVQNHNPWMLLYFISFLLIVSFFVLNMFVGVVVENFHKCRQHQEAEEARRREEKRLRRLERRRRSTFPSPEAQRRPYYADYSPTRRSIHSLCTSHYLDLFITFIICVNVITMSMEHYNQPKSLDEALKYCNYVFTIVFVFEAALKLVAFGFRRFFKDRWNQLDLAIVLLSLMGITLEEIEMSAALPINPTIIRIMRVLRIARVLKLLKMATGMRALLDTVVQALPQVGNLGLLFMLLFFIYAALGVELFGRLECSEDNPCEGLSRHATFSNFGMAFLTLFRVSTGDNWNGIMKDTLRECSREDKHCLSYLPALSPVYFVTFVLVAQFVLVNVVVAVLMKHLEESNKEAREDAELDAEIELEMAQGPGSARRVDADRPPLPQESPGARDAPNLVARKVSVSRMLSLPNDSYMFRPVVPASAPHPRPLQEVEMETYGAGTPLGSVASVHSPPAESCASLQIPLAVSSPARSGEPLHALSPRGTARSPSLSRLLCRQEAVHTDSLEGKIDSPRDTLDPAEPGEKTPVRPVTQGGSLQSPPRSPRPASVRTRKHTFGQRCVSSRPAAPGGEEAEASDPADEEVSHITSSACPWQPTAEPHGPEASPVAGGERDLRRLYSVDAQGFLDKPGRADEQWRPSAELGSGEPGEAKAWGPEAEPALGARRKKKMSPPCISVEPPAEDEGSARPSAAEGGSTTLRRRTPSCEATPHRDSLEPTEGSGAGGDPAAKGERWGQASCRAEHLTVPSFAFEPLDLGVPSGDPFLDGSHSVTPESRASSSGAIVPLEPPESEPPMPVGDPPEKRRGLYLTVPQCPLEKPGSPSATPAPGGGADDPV
CYP2C19 inhib = blockers of cytochrome P450 2C19 activity – biochemical, luminescence, ADME assay, primary screen | P33261 | CYP2C19 Supersomes, luciferin-H EGE luminescence, 30 min | inhibition, % at 5 µM | 21% of 96,000 active | AID 778, 2007;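 active = CYP2C19 inhibition above a set limit at 5 µM in the primary screen, cut at about 50% in these data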;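 also: plate controls were negative control wells for no effect and 2.5 mM tranylcypromine positive control for full effect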
CYP2C19 act = human CYP2C19 activators, primary screen, biochemical, luminescence. activation factor at 5 µM. AID 1025, 2008. 96,000 tested, under 10 active. recombinant CYP2C19, luciferin-H EGE luminescence; stronger effect = higher value; 0 = fully inhibited enzyme, 1 = untreated enzyme;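 active = activation factor of at least 2 at 5 µM in the primary screen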;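 also: 0 = wells with 2.5 mM tranylcypromine and 1 = vehicle-only wells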
CYP2C9 inh = blockers of cytochrome P450 2C9 activity – biochemical, luminescence, ADME assay, primary screen. P11712. CYP2C9 Supersomes, luciferin-H conversion. inhibition, % at 5 µM. 20% of 96,000 active. AID 777, 2007;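 active = blocking of liver enzyme CYP2C9 beyond about 50% at 5 µM, limit read from the data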
PTK2B oligo ant = antagonists of Pyk2 self-association, primary screen, Q293 cells, FERM NanoBiT luminescence, HTS; Protein-tyrosine kinase 2-beta (Homo sapiens), Q14289; stronger effect = lower value; z-score (the deposit names both 25 µM and 10 µM); 0.83% of 99,000 active; AID 1347419, 2020;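 active = Z-score of -3 or lower, scaled per plate to the spread of control and sample wells; inactive = z-score above -3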;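 also: negative z-score means lost luminescence so less FERM oligomerization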
An asterisk follows results filed as active; . = no result shown. An excerpt weighted towards active compounds, which were near 27% of everything screened.

SMILES	CYP2C9 act	Cav3 T inh	CYP2C19 inhib	CYP2C19 act	CYP2C9 inh	PTK2B oligo ant
CCOc1ccc(N(CC(=O)NC(C)(C)C)S(=O)(=O)c2c(C)noc2C)cc1	0.6	0.23	50*	0.5	42	.
COc1ccccc1C(c1nnnn1C(C)(C)C)N1CCN(Cc2ccncc2)CC1 (stereo not drawn)	0.1	.	79*	0.2	89*	0.03
CCOC(=O)N1CCN(C(=O)CCN2C(=O)COc3ccccc32)CC1	1.1	0.29	-14	1.1	-13	0.04
CCN(CC)S(=O)(=O)c1ccc2oc(C(=O)N3CCCCCC3)c(C)c2c1	0.4	-0.67	3	1	56*	-0.04
Cc1oc(CC(C)C)cc1C(=O)Nc1cccc2ccccc12	1.1	-2.1	3	1	-7	-1.3
COc1cccc(C(=O)Nc2ccccc2N2CCCC2)c1	0.7	-0.15	69*	0.3	26	1.3
CC(C)c1nc(N2CCN(C(=O)c3ccccc3)CC2)c(C#N)c2c1COC(C)(C)C2	0.2	-6.2*	72*	0.3	81*	-0.77
CN1C(=O)c2ccccc2Sc2ccc(NC(=O)NC3CC3)cc21	0.7	1.5	-5	1	31	-1.1
COc1cc(C)c(CN2CCCCC2CO)cc1C (stereo not drawn)	1	0.33	18	0.8	0	0.12
CCOC(=O)N1CCC2(CC1)C(C#N)=C(N)OC1=C2C(=O)CC(C)(C)C1	0.5	1.6	24	0.8	54*	0.79
O=C1CCCc2ccccc2N1Cc1ccccc1Cl	0.5	.	88*	0.1	46	-1
Brc1ccc(-c2nc(-c3cccnc3)no2)o1	0.5	-0.57	85*	0.1	47	-0.61
CCOC(=O)c1cn(-c2nc(-c3ccc(Cl)c(Cl)c3)cs2)c2c(F)c(N3CCOCC3)c(F)cc2c1=O	0.8	.	-5	1.1	17	0.32
Cn1c(=O)c2c(ncn2CC(N)=O)n(C)c1=O	1.2	-0.22	-5	1.1	-17	0.91
CCOCCCNC(=O)C1c2ccccc2C(=O)N2CCc3ccccc3C12 (stereo not drawn)	0.9	0.19	-5	1.1	15	0.24
O=C(NCCNC1CCN(Cc2ccccc2)CC1)c1cccs1	0.9	.	-2	1	7	.
O=C(NC1CCS(=O)(=O)C1)c1ccc(-c2ccc(Br)cc2)o1 (stereo not drawn)	0.9	.	22	0.8	9	0.91
CCOC(=O)c1oc2ccc(Br)cc2c1NC(=O)CN1CCN(C)CC1	1	1.9	5	1	2	0.93
FC(F)(F)c1cc(C(F)(F)F)c2ccc(N3CCN(c4ccc(Cl)cc4)CC3)nc2n1	0.7	-7*	15	0.8	28	-0.09
CC(C)[C@H](N)c1nnc(SCc2ccc(Cl)cc2)o1	0.8	0.3	96*	0	15	0.03
COc1cc(CNCC(O)c2ccccc2)ccc1OCc1ccc(Cl)nc1 (stereo not drawn)	0.6	-0.63	42	0.6	39	1.3
O=C(COc1cccc(C(F)(F)F)c1)NCCCN1CCCC1=O	0.7	0.095	16	0.8	26	-0.1
Cc1ccc(OC(=O)CCC(=O)N2CCc3ccccc32)cc1	1.2	1.2	-1	1	-18	-0.08
COc1ccccc1C(=O)N1CCN(S(=O)(=O)Cc2ccccc2)CC1	0.7	0.37	45	0.6	28	1.7
CC1=CC(C)(C)N(C(=O)CSc2nnc(C)s2)c2ccc(C)cc21	0.8	-0.19	37	0.6	17	0.95
SMILES	CYP2C9 act	Cav3 T inh	CYP2C19 inhib	CYP2C19 act	CYP2C9 inh	PTK2B oligo ant
O=C(CSc1nc(SCC(=O)NCc2ccccc2)n(-c2ccccc2)n1)NCc1ccccc1	0.2	-2.5	66*	0.3	83*	-1.9
N#CC1=C(N)n2c(s/c(=C\c3ccco3)c2=O)=C(C#N)C1c1ccco1 (stereo not drawn)	0.5	-0.17	5	0.9	51*	1.5
CCn1c(=O)cc(SCC(=O)Nc2ccc3c(c2)OCCO3)c2ccccc21	2*	-2.3	61*	0.4	-101	-2
CCOC(=O)COc1ccc(S(=O)(=O)Nc2ccc3c(c2)OCCO3)cc1	0.9	-3.1	6	0.9	7	1.2
CCN(CC)c1ccc(/C=c2/sc3nnc(-c4ccccc4C)n3c2=O)cc1	0.9	-2.9	4	1	6	-0.58
CCC(c1nnc(SCC(=O)NCCc2ccc(Cl)cc2Cl)o1)N(C)C (stereo not drawn)	0.4	-0.053	79*	0.2	58*	0.28
